This passage reports growth results from PubChem BioAssay (NCI).

Values joined by “and” are separate entries in the source; they are usually repeats but may differ in a detail not shown here. Equal entries are not always repeated. About 83,000 compounds went through this panel and 20% of them were active in at least one assay; those are over-represented in the sample as a whole.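 For each line, cells grew in 96-well plates with the test compound present at a single concentration for 48 hours.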 Active and inactive are the calls of the source. Rule for the calls: active = growth percent below 10; inactive = the rest.

The subject of one test is DU-145 prostate. The experiment in a line: NCI-60 one-dose screen, 48 h (100 = growth as untreated, 0 = no growth, -100 = all killed). The note with it: 10 µM.
As to `C=NCC#N`, the growth was 109% (inactive).

Regarding `COC(=O)C1C(O)C(C)C(O)C(C)/C=C\C=C(C)C(=O)Nc2c(C)c(OC(C)=O)c3c(c2O)C(=O)C(C)=C2OCOC(=C23)C(C)=CC(C)(O)C(O)C(C)C1O` (centres undefined), the growth is 92.2% (inactive).

`[Cl][Hg][c]1ccc(Cl)s1`: the growth is 62.5% (inactive).

`CC(C)c1cc([N+](=O)[O-])cc([N+](=O)[O-])c1O`: the growth was 110% (inactive).

Take `COS(=O)(=O)c1ccccc1`: the growth was 114% (inactive).

For `[O-][n+]1ccccc1S`, the growth is 32.3% (inactive).

As to `COC(C(=O)C(O)C(C)O)C1Cc2cc3cc(OC4CC(OC(C)=O)C(OC5CC(O)C(OC)C(C)O5)C(C)O4)cc(O)c3c(O)c2C(=O)C1OC1CC(OC2CC(OC3CC(C)(O)C(OC(=O)C(C)C)C(C)O3)C(O)C(C)O2)C(O)C(C)O1` (centres undefined), the growth is -32.2% (active).

As for `C/C1=C\[C@H](C)C[C@H](C)OC(=O)C[C@H](c2ccc(O)cc2)NC(=O)[C@@H](Cc2c(Br)[nH]c3ccccc23)N(C)C(=O)[C@H](C)NC(=O)[C@@H](C)C1`, the growth is -15.6% (active).

In the case of `Oc1c(I)cc(I)cc1I`, the growth was 114% (inactive).

On to `COc1ccc2c(ccc3oc([N+](=O)[O-])cc32)c1`, for which the growth is 0.495% (active).

Take `CC(C)(C)OOC(=O)/C=C\C(=O)OOC(C)(C)C`: the growth is 112% (inactive).

In the case of `CC12OOC(c3ccccc31)c1c2ccc2ccccc12` (centres undefined), the growth is -95.3% (active).

In the case of `COc1cc(/C=C/[N+](=O)[O-])cc(Br)c1OC`, the growth is 66.5% (inactive).

As to `COc1ccc(/C=C\[N+](=O)[O-])cc1OC`, the growth was 60.5% (inactive) and 59.3% (inactive).

For `Cc1cc(C(C)(C)c2ccc(O)c(C)c2)ccc1O`, the growth is 107% (inactive).

As for `O=[P+](O)c1ccccc1`, the growth is 121% (inactive).

For `O=C(CCl)Nc1ccc(Cl)cc1`, the growth is 76.1% (inactive).

Regarding `Cc1ccc(C(=O)C2C(c3ccccc3)N2C2CCCCC2)cc1` (centres undefined), the growth was 105% (inactive) and 111% (inactive).

`COc1ccccc1[As]=[As]c1ccccc1OC` (centres undefined): the growth was -89.9% (active).

For `COc1cc2c(cc1OC)C13CCN4CC5=CCOC6CC(=O)N2C1C6C5CC43` (centres undefined), the growth was 123% (inactive) and 116% (inactive).

In the case of `Cn1c(O)c(N=O)c(=O)n(C)c1=O`, the growth is 98.1% (inactive) and 106% (inactive).

Turning to `N#CCc1ccccc1`, the growth was 113% (inactive).

Consider `COc1cc([C@@H]2c3cc4c(c(O)c3C[C@H]3COC(=O)[C@@H]32)OCO4)cc(OC)c1OC`, for which the growth was -28.2% (active).

Regarding `CC[C@@H](C)[C@@H]1NC(=O)C(NC(=O)C(CC(C)C)N(C)C(=O)C2CCCN2C(=O)C(C)O)C(C)OC(=O)C(Cc2ccc(OC)cc2)N(C)C(=O)C2CCCN2C(=O)C(CC(C)C)NC(=O)C(C)C(=O)C(C(C)C)OC(=O)C[C@H]1O` (some centres undefined), the growth was -40.7% (active).

On to `CC[C@@]1(O)C[C@H](OC2CC(N(C)C)C(O)C(C)O2)c2c(cc3c(c2O)C(=O)c2c(O)ccc(O)c2C3=O)[C@H]1C(=O)OC` (some centres undefined), for which the growth was -77.8% (active).

In the case of `O=C(CBr)Nc1ccccc1`, the growth is 102% (inactive).

In the case of `S=C=NCCc1ccccc1`, the growth is 44.5% (inactive).

The test system of a further test is K-562 leukemia. The test is described as above. The note with it: 10 µM.
As for `C=NCC#N`, the growth was 91.2% (inactive) and 107% (inactive).

Regarding `COC(=O)C1C(O)C(C)C(O)C(C)/C=C\C=C(C)C(=O)Nc2c(C)c(OC(C)=O)c3c(c2O)C(=O)C(C)=C2OCOC(=C23)C(C)=CC(C)(O)C(O)C(C)C1O` (centres undefined), the growth is 106% (inactive).

For the molecule `[Cl][Hg][c]1ccc(Cl)s1`, the growth was -0.908% (active).

In the case of `CC(C)c1cc([N+](=O)[O-])cc([N+](=O)[O-])c1O`, the growth is 119% (inactive).

`COS(=O)(=O)c1ccccc1`: the growth was 103% (inactive).

As for `[O-][n+]1ccccc1S`, the growth is 31.2% (inactive).

Take `COC(C(=O)C(O)C(C)O)C1Cc2cc3cc(OC4CC(OC(C)=O)C(OC5CC(O)C(OC)C(C)O5)C(C)O4)cc(O)c3c(O)c2C(=O)C1OC1CC(OC2CC(OC3CC(C)(O)C(OC(=O)C(C)C)C(C)O3)C(O)C(C)O2)C(O)C(C)O1` (centres undefined): the growth is -68.4% (active).

Regarding `C/C1=C\[C@H](C)C[C@H](C)OC(=O)C[C@H](c2ccc(O)cc2)NC(=O)[C@@H](Cc2c(Br)[nH]c3ccccc23)N(C)C(=O)[C@H](C)NC(=O)[C@@H](C)C1`, the growth was 0.288% (active).

Turning to `Oc1c(I)cc(I)cc1I`, the growth is 98.6% (inactive).

With `COc1ccc2c(ccc3oc([N+](=O)[O-])cc32)c1`, the growth is 0.428% (active).

With `CC(C)(C)OOC(=O)/C=C\C(=O)OOC(C)(C)C`, the growth is 104% (inactive).

With `CC12OOC(c3ccccc31)c1c2ccc2ccccc12` (centres undefined), the growth was -82.8% (active).

Consider `COc1cc(/C=C/[N+](=O)[O-])cc(Br)c1OC`, for which the growth was 4.74% (active).

Take `COc1ccc(/C=C\[N+](=O)[O-])cc1OC`: the growth was 69.7% (inactive) and 27.5% (inactive).

On to `Cc1cc(C(C)(C)c2ccc(O)c(C)c2)ccc1O`, for which the growth was 80.8% (inactive).

For the molecule `O=[P+](O)c1ccccc1`, the growth is 103% (inactive).

Take `O=C(CCl)Nc1ccc(Cl)cc1`: the growth was 19.4% (inactive).

Consider `Cc1ccc(C(=O)C2C(c3ccccc3)N2C2CCCCC2)cc1` (centres undefined), for which the growth is 87.3% (inactive) and 83% (inactive).

With `COc1ccccc1[As]=[As]c1ccccc1OC` (centres undefined), the growth was 8.02% (active).

Take `COc1cc2c(cc1OC)C13CCN4CC5=CCOC6CC(=O)N2C1C6C5CC43` (centres undefined): the growth was 124% (inactive) and 74.9% (inactive).

`Cn1c(O)c(N=O)c(=O)n(C)c1=O`: the growth is 94.1% (inactive) and 95.2% (inactive).

On to `N#CCc1ccccc1`, for which the growth is 98.3% (inactive).

For `COc1cc([C@@H]2c3cc4c(c(O)c3C[C@H]3COC(=O)[C@@H]32)OCO4)cc(OC)c1OC`, the growth is 7.73% (active).

As for `CC[C@@H](C)[C@@H]1NC(=O)C(NC(=O)C(CC(C)C)N(C)C(=O)C2CCCN2C(=O)C(C)O)C(C)OC(=O)C(Cc2ccc(OC)cc2)N(C)C(=O)C2CCCN2C(=O)C(CC(C)C)NC(=O)C(C)C(=O)C(C(C)C)OC(=O)C[C@H]1O` (some centres undefined), the growth was -27% (active).

Take `CC[C@@]1(O)C[C@H](OC2CC(N(C)C)C(O)C(C)O2)c2c(cc3c(c2O)C(=O)c2c(O)ccc(O)c2C3=O)[C@H]1C(=O)OC` (some centres undefined): the growth was -73.7% (active).

As to `O=C(CBr)Nc1ccccc1`, the growth is 39.4% (inactive).

Regarding `S=C=NCCc1ccccc1`, the growth was 20.4% (inactive).
